The supplement of paper PMC10849652
About 7,900 targets were measured; listed, in parts, are those with a hit and a random draw of the rest. About 0.6% of all pairs of compound and target were hits. Unmarked numbers belong to inactive results.

Columns and labels:
Assay in all cases: log2 fold change, soluble protein after heating vs DMSO (PISA); higher = thermal stabilisation; K562 cells, 10 uM, 30 min; active = over 0.2 and 3.5 SD of the protein, either way, in both replicates (recomputed)
[1] = compound: C1COCCN1CCN2C3=CC=CC=C3N=C2NC(=O)C4=CC(=CC=C4)[N+](=O)[O-] [IRAK-1-4 Inhibitor I]
Procedure, shortened: (§1)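 K562 cells at 2×10^6 cells/mL were treated with 10 μM compound for 30 min. Aliquots were heated for 3 min across 48°C-58°C, pooled, and extracted in PBS with 0.5% NP-40 at 4°C; soluble protein was the supernatant after 21,000xg for 90 min. Soluble protein was quantified by TMTpro 16plex LC-MS/MS with channel sums equalised, and reported as log2 fold change in thermal stability against DMSO controls, with values from duplicates.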

[2] = compound: C=CC(=O)N1CCC[C@@H](n2nc(-c3ccc(Oc4ccccc4)cc3)c3c(N)ncnc32)C1 [ibrutinib]
Procedure, shortened: as §1

[3] = compound: CC(=O)c1cnc2ccc(-c3cc(Cl)c(O)c(Cl)c3)nc2c1N[C@H]1CC[C@H](CN(C)C)CC1
Procedure, shortened: as §1

[4] = compound: CC(C)(C)Cn1c(N)nc2ccc(-c3[nH]c(C(C)(C)C)nc3-c3ccc(F)cc3)nc21 [ralimetinib]
Procedure, shortened: as §1

[5] = compound: CC(C)(O)CC(=O)NCCn1ccc2ncnc(Nc3ccc(Oc4cccc(C(F)(F)F)c4)c(Cl)c3)c21
Procedure, shortened: as §1

[6] = compound: CC(C)C1=C2N=C(C=C(N2N=C1)NCC3=CC=CC=C3)NCCCCCCN
Procedure, shortened: as §1

[7] = compound: CC(C)C[C@@H](C=O)NC(=O)[C@H](CC(C)C)NC(=O)[C@H](CC(C)C)NC(=O)OCc1ccccc1
Procedure, shortened: as §1

[8] = compound: CC(C)N(C[C@H]1O[C@@H](n2cnc3c(N)ncnc32)[C@H](O)[C@@H]1O)[C@H]1C[C@@H](CCc2nc3cc(C(C)(C)C)ccc3[nH]2)C1 [pinometostat]
Procedure, shortened: as §1

[9] = compound: CC1=C(C(CC(=O)N1)C2=CC=C(C=C2)C(F)(F)F)C(=O)NC3=C(C=C4C(=C3)C=NN4)F
Procedure, shortened: as §1

[10] = compound: CC1=C(C2=C(C=C1)C(=O)C3=CC=CC=C3N2CCCN)C
Procedure, shortened: as §1

UniProt P11802, sequence (P11802 whole entry, looked up): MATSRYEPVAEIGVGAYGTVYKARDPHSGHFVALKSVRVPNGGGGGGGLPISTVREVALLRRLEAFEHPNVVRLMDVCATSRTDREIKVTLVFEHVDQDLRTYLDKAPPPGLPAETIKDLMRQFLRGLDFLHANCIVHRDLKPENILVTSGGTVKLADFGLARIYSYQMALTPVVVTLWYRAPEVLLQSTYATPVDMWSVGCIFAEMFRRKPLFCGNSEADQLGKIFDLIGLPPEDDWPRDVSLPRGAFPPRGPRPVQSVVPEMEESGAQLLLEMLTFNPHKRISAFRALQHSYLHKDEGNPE
UniProt O95628, sequence (O95628 whole entry, looked up): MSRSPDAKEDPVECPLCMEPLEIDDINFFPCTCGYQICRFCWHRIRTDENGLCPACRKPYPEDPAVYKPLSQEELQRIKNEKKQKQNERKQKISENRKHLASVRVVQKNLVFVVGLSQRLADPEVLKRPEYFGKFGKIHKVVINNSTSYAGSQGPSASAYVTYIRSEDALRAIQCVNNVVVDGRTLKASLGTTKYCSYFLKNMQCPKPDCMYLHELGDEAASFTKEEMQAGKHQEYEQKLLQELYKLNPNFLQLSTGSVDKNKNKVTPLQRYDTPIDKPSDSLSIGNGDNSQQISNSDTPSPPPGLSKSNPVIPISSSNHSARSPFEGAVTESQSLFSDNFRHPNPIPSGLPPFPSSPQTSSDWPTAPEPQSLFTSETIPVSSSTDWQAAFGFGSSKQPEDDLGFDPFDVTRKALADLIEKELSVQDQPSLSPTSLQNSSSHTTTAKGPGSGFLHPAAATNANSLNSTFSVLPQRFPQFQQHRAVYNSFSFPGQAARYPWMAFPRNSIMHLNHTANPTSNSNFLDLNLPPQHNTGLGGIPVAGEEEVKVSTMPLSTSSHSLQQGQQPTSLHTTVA
UniProt P19784, sequence (P19784 whole entry, looked up): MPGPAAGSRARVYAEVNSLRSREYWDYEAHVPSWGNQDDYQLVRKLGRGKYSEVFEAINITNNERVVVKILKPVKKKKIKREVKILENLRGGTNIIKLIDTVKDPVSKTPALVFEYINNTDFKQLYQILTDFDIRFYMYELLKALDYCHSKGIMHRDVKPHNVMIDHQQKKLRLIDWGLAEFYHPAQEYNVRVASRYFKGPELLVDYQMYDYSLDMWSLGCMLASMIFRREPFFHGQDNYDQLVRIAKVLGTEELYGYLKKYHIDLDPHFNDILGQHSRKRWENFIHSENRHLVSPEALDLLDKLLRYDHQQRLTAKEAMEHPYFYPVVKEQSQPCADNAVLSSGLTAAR
UniProt Q13901, sequence (Q13901 whole entry, looked up): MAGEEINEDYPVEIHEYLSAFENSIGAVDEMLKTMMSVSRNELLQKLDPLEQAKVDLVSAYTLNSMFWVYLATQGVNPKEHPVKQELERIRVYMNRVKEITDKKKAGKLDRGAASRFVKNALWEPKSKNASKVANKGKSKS
UniProt Q9UHN6, sequence (Q9UHN6 whole entry, looked up): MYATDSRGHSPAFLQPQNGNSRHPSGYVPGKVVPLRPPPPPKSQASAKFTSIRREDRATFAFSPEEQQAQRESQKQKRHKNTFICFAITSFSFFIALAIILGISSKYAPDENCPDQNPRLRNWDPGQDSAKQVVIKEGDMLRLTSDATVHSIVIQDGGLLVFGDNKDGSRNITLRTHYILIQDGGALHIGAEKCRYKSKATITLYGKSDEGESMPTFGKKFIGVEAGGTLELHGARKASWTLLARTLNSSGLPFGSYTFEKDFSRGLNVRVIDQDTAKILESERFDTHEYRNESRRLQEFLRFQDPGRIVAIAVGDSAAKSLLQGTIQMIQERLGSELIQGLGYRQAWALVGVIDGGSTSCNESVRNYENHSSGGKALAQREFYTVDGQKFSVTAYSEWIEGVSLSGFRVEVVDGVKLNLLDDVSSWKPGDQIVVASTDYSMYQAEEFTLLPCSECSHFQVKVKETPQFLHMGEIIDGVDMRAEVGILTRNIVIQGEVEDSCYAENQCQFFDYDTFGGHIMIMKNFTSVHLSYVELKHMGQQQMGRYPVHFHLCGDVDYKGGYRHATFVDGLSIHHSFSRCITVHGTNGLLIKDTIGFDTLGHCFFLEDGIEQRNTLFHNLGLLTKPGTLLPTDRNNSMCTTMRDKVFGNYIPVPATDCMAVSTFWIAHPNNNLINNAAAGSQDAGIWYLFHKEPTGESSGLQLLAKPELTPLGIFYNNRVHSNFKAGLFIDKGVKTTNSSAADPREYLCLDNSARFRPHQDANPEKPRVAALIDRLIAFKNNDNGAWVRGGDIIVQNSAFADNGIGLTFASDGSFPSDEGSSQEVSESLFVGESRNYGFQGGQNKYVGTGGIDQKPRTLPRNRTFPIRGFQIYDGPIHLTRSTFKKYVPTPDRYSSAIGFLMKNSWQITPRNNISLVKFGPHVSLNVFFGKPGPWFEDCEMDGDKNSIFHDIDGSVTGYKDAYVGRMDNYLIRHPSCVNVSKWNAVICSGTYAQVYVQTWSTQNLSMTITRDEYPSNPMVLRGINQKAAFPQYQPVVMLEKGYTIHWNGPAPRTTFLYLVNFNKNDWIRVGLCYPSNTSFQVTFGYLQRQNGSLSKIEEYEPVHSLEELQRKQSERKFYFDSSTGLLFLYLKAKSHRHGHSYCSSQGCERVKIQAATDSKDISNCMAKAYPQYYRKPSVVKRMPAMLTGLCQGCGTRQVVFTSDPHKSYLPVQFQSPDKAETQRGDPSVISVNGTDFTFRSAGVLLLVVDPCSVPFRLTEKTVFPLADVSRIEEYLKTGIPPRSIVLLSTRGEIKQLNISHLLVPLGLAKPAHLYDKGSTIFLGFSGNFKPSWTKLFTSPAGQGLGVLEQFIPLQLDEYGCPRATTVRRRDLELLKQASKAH
UniProt Q96JM3, sequence (Q96JM3 whole entry, looked up): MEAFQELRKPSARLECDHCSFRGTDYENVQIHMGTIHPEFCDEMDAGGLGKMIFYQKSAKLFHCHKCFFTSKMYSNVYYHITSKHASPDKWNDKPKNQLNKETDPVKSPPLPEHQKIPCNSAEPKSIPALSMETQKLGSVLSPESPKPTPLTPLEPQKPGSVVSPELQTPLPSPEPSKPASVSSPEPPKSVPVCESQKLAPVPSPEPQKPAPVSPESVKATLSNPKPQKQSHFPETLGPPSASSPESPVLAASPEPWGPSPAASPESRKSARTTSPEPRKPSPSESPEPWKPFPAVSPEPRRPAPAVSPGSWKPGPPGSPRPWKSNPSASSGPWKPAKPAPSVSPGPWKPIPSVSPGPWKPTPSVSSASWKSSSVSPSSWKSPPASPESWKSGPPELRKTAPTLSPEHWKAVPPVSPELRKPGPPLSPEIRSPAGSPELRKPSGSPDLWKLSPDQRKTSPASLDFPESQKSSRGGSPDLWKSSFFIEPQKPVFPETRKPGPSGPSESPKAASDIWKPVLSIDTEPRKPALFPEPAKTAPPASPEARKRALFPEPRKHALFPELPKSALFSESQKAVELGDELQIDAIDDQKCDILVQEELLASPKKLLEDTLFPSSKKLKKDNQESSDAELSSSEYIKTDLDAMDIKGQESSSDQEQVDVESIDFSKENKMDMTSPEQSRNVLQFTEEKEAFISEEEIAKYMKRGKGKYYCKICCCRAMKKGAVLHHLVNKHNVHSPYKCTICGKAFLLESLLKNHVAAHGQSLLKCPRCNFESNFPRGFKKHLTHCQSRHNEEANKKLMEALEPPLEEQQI
UniProt P50750, sequence (P50750 whole entry, looked up): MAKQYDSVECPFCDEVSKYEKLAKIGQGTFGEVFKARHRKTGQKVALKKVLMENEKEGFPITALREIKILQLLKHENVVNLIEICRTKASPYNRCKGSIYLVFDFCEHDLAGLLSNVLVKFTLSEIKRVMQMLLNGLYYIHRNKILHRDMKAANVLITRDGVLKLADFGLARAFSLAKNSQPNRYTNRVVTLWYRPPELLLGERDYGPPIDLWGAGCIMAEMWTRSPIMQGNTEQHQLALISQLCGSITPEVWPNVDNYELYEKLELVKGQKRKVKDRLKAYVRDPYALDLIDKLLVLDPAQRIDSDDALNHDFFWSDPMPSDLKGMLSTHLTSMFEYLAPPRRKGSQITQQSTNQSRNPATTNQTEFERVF
UniProt O75956, sequence (O75956 whole entry, looked up): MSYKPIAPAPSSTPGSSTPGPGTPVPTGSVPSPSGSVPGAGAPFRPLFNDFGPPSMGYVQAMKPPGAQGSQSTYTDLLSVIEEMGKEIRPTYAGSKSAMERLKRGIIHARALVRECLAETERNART
UniProt Q8N4Q1, sequence (Q8N4Q1 whole entry, looked up): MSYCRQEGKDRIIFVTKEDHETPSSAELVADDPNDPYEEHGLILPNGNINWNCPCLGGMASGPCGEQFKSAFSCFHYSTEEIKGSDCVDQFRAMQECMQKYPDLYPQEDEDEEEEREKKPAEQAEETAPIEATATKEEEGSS
UniProt Q9UKF6, sequence (Q9UKF6 whole entry, looked up): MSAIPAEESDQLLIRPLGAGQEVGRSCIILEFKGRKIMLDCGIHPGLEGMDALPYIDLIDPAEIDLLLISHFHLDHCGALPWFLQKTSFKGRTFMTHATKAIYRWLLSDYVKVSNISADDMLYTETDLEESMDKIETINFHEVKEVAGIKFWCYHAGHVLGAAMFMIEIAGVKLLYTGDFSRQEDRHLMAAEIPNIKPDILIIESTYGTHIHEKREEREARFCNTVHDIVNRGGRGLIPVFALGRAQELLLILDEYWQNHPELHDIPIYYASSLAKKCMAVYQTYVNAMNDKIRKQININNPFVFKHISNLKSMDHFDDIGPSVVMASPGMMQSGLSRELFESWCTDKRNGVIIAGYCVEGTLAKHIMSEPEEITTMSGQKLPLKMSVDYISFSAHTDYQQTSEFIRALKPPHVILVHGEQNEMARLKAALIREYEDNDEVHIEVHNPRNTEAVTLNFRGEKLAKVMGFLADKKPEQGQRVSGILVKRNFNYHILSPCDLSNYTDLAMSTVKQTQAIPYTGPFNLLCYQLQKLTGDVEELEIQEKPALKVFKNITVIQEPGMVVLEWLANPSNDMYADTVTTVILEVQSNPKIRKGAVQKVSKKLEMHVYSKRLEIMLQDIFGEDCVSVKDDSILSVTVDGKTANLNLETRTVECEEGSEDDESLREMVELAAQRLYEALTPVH
UniProt P15954, sequence (P15954 whole entry, looked up): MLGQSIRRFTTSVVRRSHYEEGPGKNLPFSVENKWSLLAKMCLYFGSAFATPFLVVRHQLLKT

Target	log2 fold change [1]	log2 fold change [2]	log2 fold change [3]	log2 fold change [4]	log2 fold change [5]	log2 fold change [6]	log2 fold change [7]	log2 fold change [8]	log2 fold change [9]	log2 fold change [10]
CHERP (UniProt Q8IWX8)	-0.091	-0.069	-0.317 (active)	0.013	-0.074	-0.097	0.048	0.021	0.122	-0.079
CIT isoform 4 (UniProt O14578)	-0.013	-0.057	-0.462 (active)	-0.008	-0.077	-0.021	0.045	-0.005	0.045	0.118
CD55 isoform 7 (UniProt P08174)	-0.043	0.071	-0.008	0.016	0.037	0.155	-0.012	0.019	0.02	-0.054
CBR1 (UniProt P16152)	0.023	0.009	0.031	0.097	-0.007	0.061	-0.088	-0.035	-0.009	0.028
CDK9 isoform 2 (UniProt P50750)	-0.02	-0.017	0.233	-0.008	0	-0.113	0.044	0.157	-0.03	-0.144
CDK4 (UniProt P11802)	0.001	-0.004	0.685 (active)	0.054	-0.098	-0.333	0.105	0.081	-0.069	
CERS2 (UniProt Q96G23)	0.06	-0.013	0.125	-0.026	-0.176	-0.425 (active)	0.034	0.042	0.003	-0.04
CDKN2AIP (UniProt Q9NXV6)	-0.057	0.039	0.062	0.059	0.01	0.056	-0.04	0.032	-0.056	0.241 (active)
CPT1A (UniProt P50416)	-0.163	-0.024	-0.103	0.05	0.049	0.195	-0.03	0.06	-0.109	-0.047
COA6 isoform 2 (UniProt Q5JTJ3)	0.043	0.036	0.019	-0.071	0.045	0.059	-0.026	-0.04	0.016	-0.004
CPSF3 (UniProt Q9UKF6)	-0.044	-0.04	0.026	-0.006	0.028	-0.052	0.035	0.036	-0.025	-0.013
CHAMP1 (UniProt Q96JM3)	0.047	0.066	-0.207	0.033	-0.036	-0.047	-0.015	0.034	0.004	-0.23 (active)
CHCHD4 isoform 2 (UniProt Q8N4Q1)	0.056	0.003	0.096	-0.003	0.002	0.075	0.03	-0.024	-0.011	-0.18
CCNC (UniProt P24863)	0.071	-0.082	0.595 (active)	-0.027	0.053	0.041	0.071	-0.058		
CSNK2B (UniProt P67870)	-0.003	-0.014	0.266 (active)	-0.006	-0.021	-0.087	-0.003	0.044	0.022	0.096
CNOT4 isoform 6 (UniProt O95628)	0.044	0.016	-0.062	-0.048	0.002	0.038	-0.019	-0.025	0.018	0.051
CDK2AP2 (UniProt O75956)	-0.087	0.011	0.094	0	-0.077	0.258	-0.438 (active)	-0.135	0.03	
CDKN1B (UniProt P46527)	0.023	0.015	0.173	-0.024	0.012	0.215	0.536 (active)	-0.023	0.018	
CDK13 (UniProt Q14004)	-0.05	0.024	-0.52 (active)	0.199	0.031	-0.171	0.081	0.043	0.013	-0.017
COX7C (UniProt P15954)	-0.013	0.057	-0.013	0.301	0.041	0.184	0.074	0.092	0.022	0.009
CHAF1A (UniProt Q13111)	0	-0.143	-0.118	0.056	0.067	-0.066	0.08	-0.028	-0.042	
COX20 isoform 2 (UniProt Q5RI15)	-0.019	0.043	-0.022	-0.055	0.016	0.006	0	-0.018	-0.018	0.019
CDAN1 (UniProt Q8IWY9)	0.057	-0.001	-0.044	-0.036	-0.168	-0.051	-0.006	0.026	0.009	-0.398 (active)
CDC25B isoform 4 (UniProt P30305)	0.068	0.037	-0.302	0.079	-0.049	0.021	-0.02	0.007	0.155	
CSNK2A2 (UniProt P19784)	0.033	0.006	0.585 (active)	0.001	-0.065	0.026	-0.029	0.149	0.009	0.235 (active)
CASP8 isoform 9 (UniProt Q14790)	-0.056	-0.027	0.098	-0.058	-0.092	-0.264	-0.025	0.124	0.028	0
CD151 (UniProt P48509)	-0.077	0.012	0.025	0.013	-0.021	-0.017	0.027	-0.054	0.082	0.083
C1D (UniProt Q13901)	0.013	-0.041	-0.081	0.016	-0.047	0.072	0.055	-0.081	0.084	-0.004
CPQ (UniProt Q9Y646)	0.095	0.01	-0.034	-0.011	0.003	0.049	-0.032	0.007	0.023	0.006
CEMIP2 (UniProt Q9UHN6)	0	0.096	-0.045	-0.023	-0.026	0.122	0.11	-0.035	-0.211	0.057
